A short description of experiment [1]: ATG_GRE_CIS: Attagene CIS-FACTORIAL HepG2 Assay for human Glucocorticoid Response Elements (GRE) (AID 2282947). The following applies: HepG2 GRE cis-reporter, Attagene multiplex mRNA; actives raise or lower the signal. The procedure, abridged:
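Transiently transfected HepG2 cells carrying GRE cis-reporter units (endogenous TF activity) dosed 24 h; reporter mRNA quantified by RT-PCR, 6-FAM labelling, HpaI digestion and capillary electrophoresis. Bidirectional fit versus DMSO baseline.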

Experiment [2] is described as follows: ATG_ISRE_CIS: Attagene CIS-FACTORIAL HepG2 Assay for human Interferon Regulatory Factor 1 (IRF1) binding to an Interferon-Stimulated Response Element (ISRE) (AID 2282948). The following applies: HepG2 ISRE cis-reporter (Attagene), mRNA transcription readout; actives raise or lower the signal. The procedure, abridged:
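HepG2 cells transiently transfected with multiplexed cis-promoter reporter units; after 24 h compound exposure, reporter mRNA quantified by RT-PCR, FAM labelling, HpaI digestion and capillary electrophoresis. Bidirectional fit versus DMSO baseline.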

Experiment [3] can be described thus: ATG_M_32_CIS: Attagene CIS-FACTORIAL HepG2 Assay for M32 Transcription Factor (Internal Marker) (AID 2282949).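 Also: background control marker of the multiplexed CIS panel rather than a real target.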 The following applies: HepG2 Attagene cis-factorial M32 reporter, mRNA; actives raise or lower the signal. The procedure, abridged:
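Fluorescent capillary electrophoresis peaks of HpaI-digested, FAM-labelled RT-PCR reporter products give the signal. Source: transiently transfected human liver HepG2 cells, 24 h after chemical dosing; bidirectional fitting against DMSO.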

Experiment [4] can be described thus: ATG_M_06_CIS: Attagene CIS-FACTORIAL HepG2 Assay for M06 Transcription Factor (Internal Marker) (AID 2282950). Particulars: HepG2 Attagene CIS-FACTORIAL M06 internal marker reporter; actives raise or lower the signal. The procedure, abridged:
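Cells (HepG2, transiently carrying cis-driven reporter units) receive chemical for 24 h before RNA isolation. Reporter cDNA is PCR-amplified, FAM-labelled by primer extension, HpaI-digested and sized on a capillary analyser.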

For experiment [5], the target named is Hypoxia-inducible factor 1-alpha (Homo sapiens) (UniProt Q16665). Briefly: ATG_HIF1a_CIS: Attagene CIS-FACTORIAL HepG2 Assay for human Hypoxia Inducible Factor 1 (HIF1A) (AID 2282951). Particulars: HepG2 Attagene cis-factorial HIF1a reporter transcription; actives raise or lower the signal. The procedure, abridged:
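Transient MRTU transfection of human HepG2 liver cells, 24 h compound treatment, then total RNA isolation, oligo(dT) reverse transcription, PCR amplification, fluorescent labelling and capillary electrophoresis of reporter fragments. Gain or loss relative to DMSO.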

Experiment [6] deals with Hepatocyte nuclear factor 6 (Homo sapiens) (UniProt Q9UBC0). Briefly: ATG_HNF6_CIS: Attagene CIS-FACTORIAL HepG2 Assay for human Hepatocyte Nuclear Factor 6 (HNF6) (AID 2282952). Particulars: HepG2 Attagene cis-factorial HNF6 reporter transcription; actives raise or lower the signal. The procedure, abridged:
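Transiently transfected HepG2 cells expressing cis-regulated reporter transcription units were exposed to chemical for 24 h in a 24-well format. Reporter transcript abundance was determined by fluorescence capillary electrophoresis.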

Experiment [7] has as its target Heat shock factor protein 1 (Homo sapiens) (UniProt Q00613). Nature of the experiment: ATG_HSE_CIS: Attagene CIS-FACTORIAL HepG2 Assay for human Heat Shock Transcription Factor 1 (HSE) (AID 2282953). The following applies: HepG2 HSE cis-reporter, Attagene RNA transcription; actives raise or lower the signal. The procedure, abridged:
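Liver-derived HepG2 cells carry transiently introduced multiple reporter units governed by cis promoters. Reporter RNA measured 24 h post-dose through reverse transcription, PCR amplification, fluorescent labelling and capillary electrophoresis, normalised to DMSO.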

Experiment [8] in a line: ATG_MRE_CIS: Attagene CIS-FACTORIAL HepG2 Assay for human Metal Responsive Element (MRE) (AID 2282954). Particulars: HepG2 MRE cis-reporter transcription, Attagene multiplex; actives raise or lower the signal. An outline of the steps:
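HepG2 cells transiently transfected with cis-element-driven reporter units; mRNA measured 24 h after dosing. Reporter transcripts quantified by RT-PCR, FAM labelling, HpaI digestion and capillary electrophoresis; bidirectional fit versus DMSO.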

Experiment [9] concerns the target Paired box protein Pax-6 (Homo sapiens) (UniProt P26367). Nature of the experiment: ATG_Pax6_CIS: Attagene CIS-FACTORIAL HepG2 Assay for human Paired Box 6 (PAX6) (AID 2282956). Particulars: HepG2 CIS-FACTORIAL PAX6 reporter transcription, RNA readout; actives raise or lower the signal. The procedure, abridged:
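HepG2 cells transiently transfected with multiplexed cis-promoter reporter units (endogenous TF activity) were dosed for 24 h. Reporter mRNA was quantified by RT-PCR, 6-FAM labeling, HpaI digestion and capillary electrophoresis; bidirectional fitting versus DMSO baseline.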

Experiment [10] in a line: ATG_PXRE_CIS: Attagene CIS-FACTORIAL HepG2 Assay for human Pregnane X Receptor Element (PXRE) (AID 2282957). The following applies: HepG2 Attagene CIS-FACTORIAL PXRE reporter, mRNA; actives raise or lower the signal. An outline of the steps:
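Cis-element reporter mRNA in human hepatoma HepG2 cells is measured 24 h post-dosing by RT-PCR, primer-extension labeling and capillary electrophoresis; gain or loss of signal is fitted relative to DMSO.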

The nature of experiment [11]: ATG_PPRE_CIS: Attagene CIS-FACTORIAL HepG2 Assay for human Peroxisome Proliferator-activated Response Element (PPRE) (AID 2282958). Particulars: HepG2 PPRE cis-element reporter, Attagene transcription factor profiling; actives raise or lower the signal. The procedure, abridged: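 HepG2, transient MRTU transfection (cis promoter elements, endogenous TFs). 24 h dosing. RNA → oligo(dT) RT → PCR → 6-FAM primer extension → HpaI digest → CE. Bidirectional fit vs DMSO.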

Experiment [12] is described as follows: ATG_RORE_CIS: Attagene CIS-FACTORIAL HepG2 Assay for human RAR-related Orphan Receptor Element (RORE) (AID 2282959). Particulars: HepG2 Attagene cis-factorial RORE reporter, mRNA; actives raise or lower the signal. The procedure, abridged: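 Transient MRTU transfection of human HepG2 liver cells (FuGene 6); 24 h compound exposure; TriZol RNA, oligo(dT) RT, PCR, FAM labeling, HpaI cut, CE fragment analysis. DMSO = negative control/baseline.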

A short description of experiment [13]: ATG_SREBP_CIS: Attagene CIS-FACTORIAL HepG2 Assay for human Sterol Regulatory Element Binding (SREBP) (AID 2282962). Particulars: HepG2 Attagene cis-factorial SREBP reporter, mRNA; actives raise or lower the signal. The procedure, abridged:
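HepG2 cells transiently transfected with multiplexed cis-element reporter units report endogenous transcription factor activity. After 24 h of chemical exposure, reporter mRNA was quantified by RT-PCR, 6-FAM labelling, HpaI digestion and capillary electrophoresis; bidirectional fits used DMSO as baseline.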

Experiment [14] addresses Signal transducer and activator of transcription 3 (Homo sapiens) (UniProt P40763). Briefly: ATG_STAT3_CIS: Attagene CIS-FACTORIAL HepG2 Assay for human Signal Transducer and Activator of Transcription 3 (STAT3) (AID 2282963). Particulars: HepG2, Attagene cis-factorial STAT3 reporter transcription; actives raise or lower the signal. An outline of the steps: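 HepG2 cells transiently transfected with multiple cis-element-driven reporter units report endogenous transcription factor activity. After 24 h compound exposure, reporter mRNA is measured by RT-PCR, 6-FAM labelling, HpaI digestion and capillary electrophoresis. Fitted bidirectionally versus DMSO.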

Experiment [15] is described as follows: ATG_TA_CIS: Attagene CIS-FACTORIAL HepG2 Assay for human TA Basal Promoter (AID 2282964). The following applies: HepG2 Attagene CIS-factorial TA basal promoter reporter; actives raise or lower the signal. The procedure, abridged:
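Background internal-marker endpoint from a 52-component HepG2 cis-reporter panel. Cells treated 24 h; reporter transcripts quantified via RT-PCR and CE fluorescence against DMSO baseline.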

Experiment [16] in a line: ATG_TCF_b_cat_CIS: Attagene CIS-FACTORIAL HepG2 Assay for human T-Cell-Factor with beta-catenin (TCF/b-cat) (AID 2282965). The following applies: HepG2 TCF/beta-catenin cis-reporter transcription, actives raise or lower the signal. An outline of the steps: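 HepG2, transient MRTU transfection, cis-element-driven reporters (endogenous TFs). 24 h compound exposure. Readout: reporter mRNA by RT-PCR + 6-FAM primer extension, HpaI digest, capillary electrophoresis. Gain/loss fit vs DMSO baseline.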

Experiment [17] is described as follows: ATG_Sox_CIS: Attagene CIS-FACTORIAL HepG2 Assay for human SRY-box transcription factor (SOX) (AID 2282960). Particulars: HepG2 Attagene cis-factorial SOX reporter, mRNA; actives raise or lower the signal. The procedure, abridged: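 Endogenous factor activity in human liver HepG2 cells carrying transfected cis-regulated reporter units. RNA taken 24 h post-dose, reverse-transcribed, PCR-amplified and sized by capillary electrophoresis. Gain or loss of signal fitted relative to DMSO.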

Experiment [18] deals with Transcription factor Sp1 (Homo sapiens) (UniProt P08047). Nature of the experiment: ATG_Sp1_CIS: Attagene CIS-FACTORIAL HepG2 Assay for human Specificity Protein 1 (Sp1) (AID 2282961). Particulars: HepG2 Sp1 cis-reporter transcription, actives raise or lower the signal. The procedure, abridged: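 Transient MRTU-transfected HepG2, 24 h compound exposure. Total RNA → oligo(dT) RT → PCR of reporter → 6-FAM primer extension → HpaI digest → CE. Endpoint fitted both directions vs DMSO.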

Experiment [19] is described as follows: ATG_PBREM_CIS: Attagene CIS-FACTORIAL HepG2 Assay for human Phenobarbital-responsive Enhancer Module (PBREM) (AID 2282955). The following applies: HepG2 PBREM cis-reporter, Attagene multiplexed transcription; actives raise or lower the signal. The procedure, abridged:
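Endogenous transcription factors in human liver HepG2 cells drive a PBREM cis-element reporter, whose transcript level after 24 h treatment is quantified by RT-PCR with capillary electrophoresis; activity fitted in both directions against DMSO.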

The values below come from PubChem BioAssay (EPA / NIEHS).

Each structure is given as a SMILES string. Calls of active or inactive are those of the source. The calls were made as follows: active = hit-call score of the fitted dose curve at least 0.9, where 1 is the maximum; inactive = score below 0.9.

Chain of Transcription factor Sp1 (Homo sapiens) (P08047 whole entry, looked up): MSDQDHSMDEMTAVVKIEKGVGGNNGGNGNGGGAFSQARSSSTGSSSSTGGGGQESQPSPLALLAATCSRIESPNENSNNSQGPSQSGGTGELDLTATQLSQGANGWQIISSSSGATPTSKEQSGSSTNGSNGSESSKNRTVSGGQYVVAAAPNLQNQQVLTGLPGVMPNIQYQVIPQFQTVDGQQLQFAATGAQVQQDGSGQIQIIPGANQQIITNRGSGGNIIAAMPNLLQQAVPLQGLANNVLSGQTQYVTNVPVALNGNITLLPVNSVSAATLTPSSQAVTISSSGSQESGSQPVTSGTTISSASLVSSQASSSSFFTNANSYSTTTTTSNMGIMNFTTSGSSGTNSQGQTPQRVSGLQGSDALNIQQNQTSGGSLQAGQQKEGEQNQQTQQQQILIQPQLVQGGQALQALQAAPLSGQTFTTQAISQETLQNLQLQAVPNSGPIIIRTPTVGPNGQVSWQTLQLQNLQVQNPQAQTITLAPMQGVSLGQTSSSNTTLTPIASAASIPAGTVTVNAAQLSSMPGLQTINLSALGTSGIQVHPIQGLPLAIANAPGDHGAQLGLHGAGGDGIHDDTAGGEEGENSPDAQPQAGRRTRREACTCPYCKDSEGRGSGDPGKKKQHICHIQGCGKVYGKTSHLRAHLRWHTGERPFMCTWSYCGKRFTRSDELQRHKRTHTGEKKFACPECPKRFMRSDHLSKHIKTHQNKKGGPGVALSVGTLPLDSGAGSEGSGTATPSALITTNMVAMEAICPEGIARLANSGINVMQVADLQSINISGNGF
Chain of Signal transducer and activator of transcription 3 (Homo sapiens) (P40763 whole entry, looked up): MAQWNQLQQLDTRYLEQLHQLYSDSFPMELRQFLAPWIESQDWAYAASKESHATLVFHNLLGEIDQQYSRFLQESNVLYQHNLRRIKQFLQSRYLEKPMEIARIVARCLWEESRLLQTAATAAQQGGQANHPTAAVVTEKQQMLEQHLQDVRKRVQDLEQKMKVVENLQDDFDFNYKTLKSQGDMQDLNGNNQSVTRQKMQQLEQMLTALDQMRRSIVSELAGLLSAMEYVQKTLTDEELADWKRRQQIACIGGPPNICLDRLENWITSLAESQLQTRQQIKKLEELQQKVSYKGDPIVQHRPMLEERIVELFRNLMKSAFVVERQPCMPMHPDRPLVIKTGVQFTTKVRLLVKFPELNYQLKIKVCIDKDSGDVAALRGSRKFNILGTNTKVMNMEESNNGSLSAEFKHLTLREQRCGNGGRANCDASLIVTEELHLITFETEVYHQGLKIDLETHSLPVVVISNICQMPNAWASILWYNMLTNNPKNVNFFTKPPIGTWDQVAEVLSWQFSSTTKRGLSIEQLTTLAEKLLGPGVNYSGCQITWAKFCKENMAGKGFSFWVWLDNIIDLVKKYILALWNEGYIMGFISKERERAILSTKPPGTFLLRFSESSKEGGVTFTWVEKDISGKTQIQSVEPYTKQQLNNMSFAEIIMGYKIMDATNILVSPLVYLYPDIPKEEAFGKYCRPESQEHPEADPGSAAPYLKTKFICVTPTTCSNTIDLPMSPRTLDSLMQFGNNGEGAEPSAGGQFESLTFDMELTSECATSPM
Chain of Heat shock factor protein 1 (Homo sapiens) (Q00613 whole entry, looked up): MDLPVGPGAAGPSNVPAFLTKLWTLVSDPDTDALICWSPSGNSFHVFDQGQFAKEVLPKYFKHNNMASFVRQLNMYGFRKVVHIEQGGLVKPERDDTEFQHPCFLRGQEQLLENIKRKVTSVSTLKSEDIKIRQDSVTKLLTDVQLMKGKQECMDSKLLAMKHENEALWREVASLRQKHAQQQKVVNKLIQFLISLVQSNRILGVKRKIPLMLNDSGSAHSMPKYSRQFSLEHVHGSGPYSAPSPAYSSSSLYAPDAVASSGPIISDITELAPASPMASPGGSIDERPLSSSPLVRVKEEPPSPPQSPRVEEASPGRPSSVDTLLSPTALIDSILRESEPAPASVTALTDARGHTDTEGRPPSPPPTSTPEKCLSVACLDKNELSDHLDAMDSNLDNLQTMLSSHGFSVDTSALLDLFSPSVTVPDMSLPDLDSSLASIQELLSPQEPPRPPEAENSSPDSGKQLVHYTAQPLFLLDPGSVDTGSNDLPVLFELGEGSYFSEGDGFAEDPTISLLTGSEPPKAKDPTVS
Chain of Hepatocyte nuclear factor 6 (Homo sapiens) (Q9UBC0 whole entry, looked up): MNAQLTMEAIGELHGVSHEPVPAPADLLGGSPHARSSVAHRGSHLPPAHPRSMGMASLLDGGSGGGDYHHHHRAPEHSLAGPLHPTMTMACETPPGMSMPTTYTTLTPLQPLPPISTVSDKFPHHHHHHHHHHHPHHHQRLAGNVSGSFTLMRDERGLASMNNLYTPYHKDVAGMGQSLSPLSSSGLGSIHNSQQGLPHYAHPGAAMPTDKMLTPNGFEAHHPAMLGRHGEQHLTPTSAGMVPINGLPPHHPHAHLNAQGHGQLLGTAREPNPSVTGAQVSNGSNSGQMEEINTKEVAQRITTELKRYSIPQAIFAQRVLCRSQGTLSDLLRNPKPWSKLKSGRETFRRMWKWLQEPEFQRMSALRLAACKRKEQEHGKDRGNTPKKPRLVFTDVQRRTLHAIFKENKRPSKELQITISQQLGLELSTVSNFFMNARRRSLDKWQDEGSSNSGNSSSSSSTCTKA
Chain of Paired box protein Pax-6 (Homo sapiens) (P26367 whole entry, looked up): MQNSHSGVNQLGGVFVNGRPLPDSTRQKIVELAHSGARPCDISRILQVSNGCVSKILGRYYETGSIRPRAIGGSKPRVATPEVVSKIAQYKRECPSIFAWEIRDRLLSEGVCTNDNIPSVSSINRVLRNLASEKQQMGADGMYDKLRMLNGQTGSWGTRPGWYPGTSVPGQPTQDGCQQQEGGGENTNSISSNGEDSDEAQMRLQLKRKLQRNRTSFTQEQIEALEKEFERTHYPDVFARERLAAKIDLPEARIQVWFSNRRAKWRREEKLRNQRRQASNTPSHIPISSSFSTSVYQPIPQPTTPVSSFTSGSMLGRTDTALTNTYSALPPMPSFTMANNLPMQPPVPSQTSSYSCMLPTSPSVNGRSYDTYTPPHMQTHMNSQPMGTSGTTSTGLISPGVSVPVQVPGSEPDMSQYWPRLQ
Chain of Hypoxia-inducible factor 1-alpha (Homo sapiens) (Q16665 whole entry, looked up, the tested form may be a part): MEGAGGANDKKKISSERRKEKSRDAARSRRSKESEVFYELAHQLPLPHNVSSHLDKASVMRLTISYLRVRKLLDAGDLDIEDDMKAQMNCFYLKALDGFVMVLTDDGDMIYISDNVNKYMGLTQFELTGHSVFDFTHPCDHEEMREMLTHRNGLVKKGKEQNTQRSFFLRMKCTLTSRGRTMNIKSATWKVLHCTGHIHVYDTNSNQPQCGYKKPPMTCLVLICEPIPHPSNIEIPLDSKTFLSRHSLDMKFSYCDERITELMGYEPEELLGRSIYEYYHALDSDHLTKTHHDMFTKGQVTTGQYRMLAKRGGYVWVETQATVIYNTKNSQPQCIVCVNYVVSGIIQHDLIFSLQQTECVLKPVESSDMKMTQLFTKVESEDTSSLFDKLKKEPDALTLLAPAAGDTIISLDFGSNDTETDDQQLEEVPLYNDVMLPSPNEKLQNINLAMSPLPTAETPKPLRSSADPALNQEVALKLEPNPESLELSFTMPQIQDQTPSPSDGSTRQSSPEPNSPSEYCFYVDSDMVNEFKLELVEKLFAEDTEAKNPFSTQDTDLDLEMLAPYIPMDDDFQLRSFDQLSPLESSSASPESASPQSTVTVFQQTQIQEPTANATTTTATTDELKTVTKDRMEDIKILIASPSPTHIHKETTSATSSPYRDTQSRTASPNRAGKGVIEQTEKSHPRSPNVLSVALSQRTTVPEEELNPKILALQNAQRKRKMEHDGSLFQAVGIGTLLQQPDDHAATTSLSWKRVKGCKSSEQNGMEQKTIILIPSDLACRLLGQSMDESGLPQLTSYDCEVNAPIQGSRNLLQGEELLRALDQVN

Take `CCCCCCCCCCCCCCCCCC#N`: the outcome in [1], in experiment [2], in [3], in experiment [4], in [5] and in [6] was inactive. Moreover, the outcome in experiment [7], in experiment [8], in experiment [9], in [10], in [11] and in experiment [12] was inactive. Moreover, the outcome in experiment [13], in [14], in [15] and in [16] was inactive.

On to `SCCc1cnccn1`, for which the compound was called inactive in experiment [1], in [3], in experiment [4], in experiment [5], in [6] and in experiment [7]. Moreover, the call in experiment [8], in experiment [9], in experiment [12], in experiment [17], in [18] and in experiment [16] was inactive. The AC50 in experiment [2] was 43.3 µM (active); in [10], 78.1 µM (active).

On to `Cc1ccc2c(c1)C(=O)c1ccccc1C2=O`, for which the result in experiment [1], in experiment [2], in experiment [3], in experiment [4], in experiment [5] and in experiment [7] was inactive. For the same compound, the compound was called inactive in [8], in experiment [19], in experiment [9], in experiment [11], in experiment [12] and in experiment [17]. Also, the call in experiment [18], in [13], in experiment [14], in experiment [15] and in [16] was inactive. Also, the AC50 in experiment [10] was 6.22 µM (active).

Turning to `O=C1CCCN1CCO`, the compound was called inactive in experiment [1], in [2], in experiment [3], in [4], in experiment [5] and in [6]. The compound was called inactive in experiment [7], in [8], in experiment [9], in experiment [10], in experiment [12] and in [17]. Also, the compound was called inactive in [18], in [13], in [14], in [15] and in [16].

With `Nc1ncn([C@@H]2O[C@H](CO)[C@@H](O)[C@H]2O)c(=O)n1`, the result in experiment [1], in [3], in [4], in [6], in experiment [7] and in experiment [8] was inactive. Also, the result in experiment [19], in experiment [9], in experiment [10], in [11], in experiment [12] and in experiment [17] was inactive. For the same compound, the compound was called inactive in [18], in experiment [13], in [14] and in experiment [15]. The values for the AC50 in experiment [2] and in experiment [16] were 10.8 µM (active) and 0.975 µM (active), respectively.

With `c1c[nH]cn1`, the compound was classed as inactive in experiment [1], in [2], in experiment [3], in experiment [4], in experiment [5] and in [6]. Besides, the compound was called inactive in experiment [7], in experiment [8], in experiment [9], in experiment [11], in experiment [12] and in [17]. Also, the call in experiment [13], in [14], in experiment [15] and in experiment [16] was inactive. Also, in experiment [10], the concentration at half-maximal activity (AC50) was 63.8 µM (active).

On to `CCOCC(=O)O`, for which the result in experiment [1], in experiment [2], in experiment [3], in experiment [4], in [5] and in [6] was inactive. Further, the call in experiment [7], in [8], in experiment [9], in experiment [11], in experiment [17] and in experiment [18] was inactive. In addition, the result in experiment [14], in [15] and in experiment [16] was inactive. Besides, in experiment [10], the AC50 was 72 µM (active).

With `CCCCCC/C=C/C=O`, the compound was classed as inactive in [1], in [2], in experiment [3], in experiment [4], in experiment [5] and in experiment [6]. For the same compound, the result in [8], in [19], in experiment [9], in experiment [17], in experiment [18] and in [13] was inactive. Further, the call in [14] and in experiment [15] was inactive. Besides, the concentration at half-maximal activity (AC50) in experiment [10] is 37.8 µM (active); in experiment [11], 15 µM (active).
